We go through 62 molecules from PubChem BioAssay AID2314 (National Center for Advancing Translational Sciences (NCATS), 2010).

About 37,000 (12%) of roughly 300,000 compounds were called active. For the sample, actives were picked, then their nearest neighbours and some compounds at random. Unmarked numbers belong to inactive results. Cut-off read from the data, not from the text of the source: active = max response mostly above about 13% (no sharp cut-off); inactive = mostly below about 14%.

A short description of this test: Cycloheximide Counterscreen for Small Molecule Inhibitors of Shiga Toxin. Note: read at 38.3 µM for the half of the compounds with a filed dose; 0% is about no effect. The note with it: cell reporter, cycloheximide protein synthesis inhibition counterscreen; stronger effect = higher value. In general terms: A counterscreen serves to expose hits that act by an unwanted route or on another target.
Consider `CCCC(=O)N=c1sc2cccc(F)c2n1C`, for which the max response was -3.69%. In the case of `Cc1ccc2nc(-c3ccc(SCC(=O)Nc4cc(C)on4)nc3)[nH]c2c1`, the max response was 40.1% (active). In the case of `NC(=O)C1CCCN(CC(=O)N2CCN(c3ccccc3)CC2)C1` (configuration not stated), the max response is -4.9%.

On to `COc1ccc(C2=NN(c3ccccc3)C(c3cccs3)C2)cc1` (configuration not stated), for which the max response was 0.803%. Regarding `O=C(NCCCN1CCOCC1)C1CCCN(S(=O)(=O)N2CCCCC2)C1` (configuration not stated), the max response was 7.19%. For the molecule `COc1ccc(/C=N/Nc2ncnc3sc4c(c23)CCCC4)cc1O`, the max response is 27.5% (active). Next, `CCOc1ccc(NC(=S)NC(=O)/C=C/c2ccc(OC)cc2)c([N+](=O)[O-])c1`: 9.22%; `COc1ccc(N2CCN(C(=O)CSc3nnc4ncccn34)CC2)cc1`: -1.32%; `O=C(C1=C[C@H](c2ccc(C(F)(F)F)cc2)C[C@H](OCc2ccc(CO)cc2)O1)N1CCN(Cc2ccccc2)CC1`: -1.19%. `O=C(NCCS(=O)(=O)c1ccc(Br)cc1)c1ccccc1Cl`: the max response was -3.1%. `CCOc1cccc(NC(=O)C2CCCN(S(=O)(=O)c3ccc(OC)cc3)C2)c1` (configuration not stated): the max response is 2.3%. As for `C=CCn1c(SCc2ccc(Cl)c(Cl)c2)nnc1C(CO)NC(=O)c1ccc(OC)cc1` (configuration not stated), the max response is 3.34%.

Regarding `Cc1csc2ncc(C(=O)N(Cc3ccccc3)c3ccccn3)c(=O)n12`, the max response is -6.72%. Next, `COc1ccc(NC(=O)CC2C(=O)NC3CCCCC3N2C(=O)c2ccc(F)cc2)cc1` (configuration not stated): -1.58%; `OCCNCc1cccc(OCc2ccccc2Cl)c1`: -3.04%. `OC(CN=c1sc2ccccc2n1CC(O)COc1ccccc1)COc1ccccc1` (configuration not stated): the max response is 0.416%. For `CCOC(=O)c1cnc2ccc(F)cc2c1Nc1ccc2c(c1)OCCO2` the value was 32.3% (active); for `Cn1c(NC(=O)c2ccc3c(c2)OCO3)cc(=O)n(C)c1=O`, -4.72%.

As for `Cc1ccc(-n2c(C)cc(/C=N/Nc3ccc([N+](=O)[O-])cn3)c2C)c(C)c1`, the max response was 20.7%.

`COc1ccc(C(=O)Nc2ccc(NC(=O)C(C)C)nc2)cc1`: the max response is 2.34%. For `CCCCSc1nnc(-c2ccc(C)cc2)o1` the value was 40.6% (active); for `O=C(Nc1nnc(-c2ccc(Cl)cc2)o1)c1ccccc1Br`, 14.7%; for `COCC1CCCN(C(=O)c2ccc3oc(C(C)C)nc3c2)C1` (configuration not stated), 12.4%.

Consider `O=C(O)c1ccccc1-c1ccccc1C(=O)Nc1cccc2ccccc12`, for which the max response is -3.02%.

Turning to `CC1(C)N=C(c2ccccn2)C(C)(C)N1O`, the max response was -7.15%. For `O=C1CCCC(O)=C1N=Nc1ccc2ncsc2c1` the value was 49.2% (active). On to `C=CS(=O)c1sc(Cl)c(N2CCOCC2)c1[N+](=O)[O-]` (configuration not stated), for which the max response was -4.64%.

Turning to `O=C(/C=C/c1ccc(Cl)cc1Cl)c1cccnc1`, the max response was 2.63%. For `COC(=O)CN1C(=O)[C@H]2[C@@H](C3CC3)N3C(=O)CN(Cc4ccc(-c5ccccc5)cc4)C(=O)[C@@]3(Cc3ccccc3)[C@H]2C1=O` the value was -3.99%; for `Cc1cc(N2C(=O)C(O)=C(C(=O)c3ccc(C)o3)C2c2ccc(OCc3ccccc3)cc2)no1` (configuration not stated), -0.599%; for `COc1ccc(N2CCN(C(=O)CCSCc3ccccc3F)CC2)cc1`, 7.14%. Next, `O=C(/C=C/c1ccco1)Nc1ccc(Oc2ccccc2)cc1`: 37.9% (active).

As to `COc1ccc(/C=N/Nc2nc3ccccc3o2)cc1OC`, the max response is 32.2% (active). For `O=C(Nc1cccc(Cl)c1)OCc1ccccn1` the value was 26.4%. Turning to `CC(C)c1ccc(C(=O)NCCCc2ccccc2)cc1`, the max response is 46.9% (active). For `O=C(CN1C(=O)c2ccccc2S1(=O)=O)NC1CCCCC1`, the max response is 3.93%.

In the case of `O=S1(=O)CCOC[C@H](CC2CCCCC2)N1Cc1ccc(F)cc1`, the max response is 17.1% (active). Next, `Cc1cccc(C)c1NC(=S)N1CCCCCC1`: -7.53%; `c1ccc(CSCCc2ccncc2)cc1`: 7.75%; `CC(=O)Cc1nsc(NC(=O)c2ccc(COc3ccc(C)cc3)o2)n1`: 4.45%.

`N#C/C(C(=S)Nc1ccccc1)=C1/NN=C(N2CCOCC2)N1c1ccccc1`: the max response was 0.28%.

`CCc1nnc(NC(=O)CCN(c2ccc(C)cc2)S(=O)(=O)c2ccccc2)s1`: the max response was -1.73%.

As to `CCC(C)Sc1nnc(-c2c[nH]c3ccccc23)n1CCOC` (configuration not stated), the max response was -2.17%. For `COc1ccc(/C=C/CN2CCCC(C(=O)c3cc(F)ccc3F)C2)cc1` (configuration not stated) the value was 4.59%; for `Cn1c(SCC(=O)c2cccs2)nnc1-c1ccco1`, 29.8% (active); for `Cc1oc(-c2ccccc2F)nc1CS(=O)CC(=O)NCCN1CCCCC1C` (configuration not stated), -6.49%. Next, `COc1ccccc1C1CCN(C(=S)Nc2ccc(Br)cc2)CC1`: 21.5% (active); `COc1ccc(CCCc2nnc(SCc3nc4ccccc4c(=O)[nH]3)n2C)cc1`: 1.63%; `Cc1ccc(NC(=O)c2csc3c2CCCC3)cc1`: 46.6% (active). For `Cc1ccc(C)c(C(C)NC(=O)C2CCCO2)c1` (configuration not stated) the value was -2.44%; for `O=S(=O)(NC1CCCCC1N1CCC(O)CC1)c1ccc(Cl)cc1` (configuration not stated), -0.643%; for `CCOc1ccc(N2C(=O)CC(N(CCc3ccc(OC)c(OC)c3)C(=S)Nc3ccccc3)C2=O)cc1` (configuration not stated), 8.04%. For the molecule `CCOc1cc(NC(=O)c2ccccc2C(=O)O)c(OCC)cc1NC(=O)c1ccccc1F`, the max response is -0.886%. With `c1ccc(NCc2cccc3ccccc23)nc1`, the max response is 9.29%. As for `COc1ccc(OCC(=O)Nc2nnc(-c3ccco3)s2)cc1`, the max response is -4.11%. For `O=C(NCN1CCN(CCO)CC1)c1cnccn1` the value was -4.08%; for `COc1ccc(NC(=O)c2cc3nc(-c4ccccc4)cc(C)n3n2)cc1OC`, -3.85%.

With `Cc1noc(C)c1-c1ccc2ncnc(NC(C)c3ccco3)c2c1` (configuration not stated), the max response was 14.8%. For `C=CCn1c(SCC(N)=O)nnc1-c1cc2c(s1)CCC(CC)C2` (configuration not stated), the max response was 29.3% (active). For `Cc1onc(NC(=O)c2ccc([N+](=O)[O-])o2)c1Br`, the max response was 60.9% (active). As for `O=C(NNC(=O)c1ccco1)Nc1ccccc1`, the max response was 12.6%. Consider `COc1cccc(-c2cc(C(=O)N3CCN(c4ccccc4OC)CC3)no2)c1`, for which the max response is 7.23%.
